Each structure is given as a SMILES string. The source made the active and inactive calls. Cut-off read from the data, not from the text of the source: active = fold change mostly below about -2 (no sharp cut-off); inactive = mostly above about -1.8.

A short description of the assay: TERT promoter activity modulators, primary screen, cell-based, luciferase reporter, human (AID 1259240). The conditions noted are these: A2780 TERT promoter luciferase reporter, 16 h; at 20 µM, fold versus average of vehicle-only wells. (In a reporter assay the amount or activity of a reporter protein is the signal.)
For `O=C(Cc1ccc(NC2=NC3CS(=O)(=O)CC3S2)cc1)Nc1ccc(F)cc1` (centres undefined), the fold change is -1.7 (inactive).

As to `COc1cc2cc(=O)[nH]c(C)c2cc1OC`, the fold change is 1.08 (inactive).

For `CCn1c(SCc2nc(-c3ccc(Cl)cc3)no2)nnc1-c1ccco1`, the fold change was -2.86 (active). In the case of `Cc1cc(C(F)(F)F)nc(Nc2nc3ccccc3o2)n1`, the fold change is -1.19 (inactive).

Take `CCOC(=O)c1[nH]c2ccc(F)cc2c1N`: the fold change was -1.48 (inactive). Take `CCOC(=O)CSc1n[nH]c(N)n1`: the fold change is -1.02 (inactive). Take `CC(=O)NCCNC(=O)c1cccn2c(=O)c3c4c(sc3nc12)CCCC4`: the fold change was -1.41 (inactive).

With `CCN(CC)CCNC(=O)CN1C(=O)COc2ccc(S(=O)(=O)N3CCOCC3)cc21`, the fold change was -1.1 (inactive). The same measure, in the same setting: for `COc1ccccc1N1CCN(S(=O)(=O)c2cccc3cccnc23)CC1` the value was -1.29 (inactive). Still for that read-out and setting: with `O=C1C2ON(c3ccccc3)C(c3ccncc3)C2C(=O)N1c1ccc(N2CCOCC2)cc1` (centres undefined) the figure was -1.7 (inactive); with `CCn1ncc(CNC(=O)c2cnn3c(C(F)F)cc(-c4ccc(C)cc4)nc23)c1C`, 1.02 (inactive); with `CCN1CCN(S(=O)(=O)c2ccc3[nH]c(=O)oc3c2)CC1`, 1.02 (inactive). Regarding `Cc1ccc(-c2csc3ncnc(NCCC(=O)O)c23)cc1`, the fold change was 1.18 (inactive). For the compound `CCOC(=O)C1=C(CS(=O)(=O)c2ccc(C)c(C)c2)NC(=O)NC1c1ccc(Cl)cc1` (centres undefined), the fold change was 1.11 (inactive).

As to `Cc1cc(NC(=O)c2onc(C)c2Cl)n(-c2ccccc2)n1`, the fold change is 1.18 (inactive).

Take `COc1ccc(N2CCN(c3ccc4nnc(C)n4n3)CC2)cc1`: the fold change was -1.14 (inactive). The same measure, in the same setting: with `Cc1cc(C)cc(N(CC(=O)O)S(=O)(=O)c2ccc3[nH]c(=O)c(=O)[nH]c3c2)c1` the figure was 1.37 (inactive); with `O=C(Cn1ncc2c3ccccc3n(Cc3ccccc3)c2c1=O)N1CCOCC1`, -1.17 (inactive). `Cc1ccc(-c2noc(-c3ccccc3Cl)n2)cc1`: the fold change was -93.3 (active). On the same count and under the same terms, for `Cc1ccc(C2CC(=O)Nc3cc4c(cc32)OCCO4)cc1Br` (centres undefined) the value was -1.14 (inactive); for `O=C1c2ccccc2C(=O)N1CCC1=NCCc2ccccc21`, -1.59 (inactive). Take `O=C(O)Cn1c(O)c(C2=c3ccccc3=NC2=O)sc1=S`: the call was inactive. Turning to `CCCn1c(NCc2cccs2)nc2ccccc21`, the fold change was 1.22 (inactive). On the same count and under the same terms, with `COc1ccc(Nc2c(-c3ccc(N4CCOCC4)cc3)nc3ncccn23)cc1OC` the figure was -1.26 (inactive); with `CC(C)C(NS(=O)(=O)c1ccc2c(c1)oc(=O)n2C)C(=O)Nc1ccc(F)c(F)c1` (centres undefined), -1.83 (inactive); with `CCOc1ccc2[nH]c(C)c(CN3CC4(C)CC3CC(C)(C)C4)c(=O)c2c1` (centres undefined), -1.96 (inactive).

In the case of `Fc1ccc(-c2nnc3ccc(NCCN4CCOCC4)nn23)cc1`, the fold change was -1.13 (inactive). Take `COc1ccc(-c2nc3s/c(=C\c4cccc(Cl)c4)c(=O)n3n2)cc1OC`: the fold change was -1.08 (inactive). In the case of `Cc1nn(CC(=O)Nc2sc3c(c2C#N)CCCCC3)c(C)c1[N+](=O)[O-]`, the fold change was -1.25 (inactive). The same measure, in the same setting: with `O=c1cc(-c2cc(Br)cc3c2OCOC3)oc2ccccc12` the figure was -1.26 (inactive). On to `C=CCN1C(=O)C2(/C(=C(/O)c3ccccc3)C(=O)C(=O)N2CCCN2CCOCC2)c2ccccc21` (centres undefined), for which the fold change is 1.29 (inactive). In the case of `Cc1cc(C(=O)NC2CCCCC2)on1`, the fold change was 1.39 (inactive). On to `COC(=O)c1nc2n(n1)C(c1cccc(Br)c1)C1=C(CCCC1=O)N2` (centres undefined), for which the compound was called inactive. With `NC(=O)C1CCN(C(=O)CN2C(=O)COc3ccc(S(=O)(=O)N4CCCC4)cc32)CC1`, the fold change is 1.05 (inactive).

For `COc1ccc(NC(=O)c2cnccn2)cc1F`, the fold change is -1.32 (inactive). For the compound `COc1ccc2cc3c(N)nn(C(=O)Cn4nc([N+](=O)[O-])c(Br)c4C)c3nc2c1`, the fold change was -1.45 (inactive).

Consider `CC1(C)CC(=O)c2sc(NC(=O)c3ccccc3)nc2C1`, for which the fold change is -1.97 (inactive). With `CCOC(=O)N1CCC(Nc2c(N3CCN(c4ccccc4)CC3)c(=O)c2=O)CC1`, the fold change was -1.05 (inactive).

For the compound `O=C(c1ccc2c(=O)n3c(nc2c1)CCCCC3)N1CCCCCC1`, the fold change is 1.21 (inactive).
